In PubChem BioAssay AID504861 (Broad Institute, 2011):
The campaign covered roughly 1,200 compounds. About 290 (24%) were called active. Not shown: some 3% with an inconclusive outcome.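 Rule for the calls: active = compounds lowering cell viability signal with fitted half-maximal concentration at most ten times their highest tested concentration; inconclusive = flat fit with 30 to 70% signal loss, or poor fit; inactive = the rest.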 The list is a sample of the results. Results with a measured potency or affinity are listed apart.

assay: HEK293T cell viability reduction, dose response, cytotoxicity control for LMP1 NF-kB inhibitor project, CellTiter-Glo luminescence, cherry-picks (AID 504861); settings: CellTiter-Glo ATP luminescence, 48 h; series mostly up to 26 µM; activity change, negative = cytotoxicity: at the top concentration

| SMILES | activity change, negative = cytotoxicity |
| --- | --- |
| CCn1c2ccccc2c2cc(/C=N/NC(=O)c3ccncc3)ccc21 | 10.8% (inactive) |
| COc1ccc(CCNC(=O)c2nnn(-c3ccc4c(c3)OCCO4)c2N)cc1OC | -3.16% (inactive) |
| CNS(=O)(=O)c1cccc(C(=O)OCC(=O)c2ccc3c(c2)OCCO3)c1 | 4.41% (inactive) |
| O=C(c1noc2c1CCCC2)N1CCCCC1 | 2.78% (inactive) |
| CC[C@H]1OC(=O)[C@H](C)[C@@H](O[C@H]2C[C@@](C)(OC)[C@@H](O)[C@H](C)O2)[C@H](C)[C@@H](O[C@@H]2O[C@H](C)C[C@H](N(C)C)[C@H]2O)[C@](C)(O)C[C@@H](C)C(=NOCOCCOC)[C@H](C)[C@@H](O)[C@]1(C)O | 1.19% (inactive) |
| COc1cc2c(cc1OC)-c1cc(Nc3ccc4c(c3)OCCO4)nc(=O)n1CC2 | 35.8% (inactive) |
| Cc1nc2ncccn2c1-c1csc(Nc2ccccc2)n1 | 3.33% (inactive) |
| CCOC(=O)C1=C(C)NC(C)=C(C(=O)OCC)C1c1cn(-c2ccccc2)nc1-c1ccco1 | 9.17% (inactive) |
| COCCn1c(SCCN2CCOCC2)nc2c1c(=O)[nH]c(=O)n2C | -5.1% (inactive) |
| Cc1cccc(NC(=O)c2cnc3ccccn3c2=O)c1 | 11.3% (inactive) |
| CC(C)c1nnc(NC(=O)c2ccc(N3C(=O)CCC3=O)cc2)s1 | 9.62% (inactive) |
| COc1ccc(-n2c(SCC(=O)Nc3cc(C)on3)nc3c(c2=O)SCC3)cc1 | 6.53% (inactive) |
| COc1cc(/C=C2/SC(=S)N(Cc3ccccc3)C2=O)ccc1OCC(=O)O | 1.52% (inactive) |
| COc1ccc(/C=N/N=C/c2ccc(OC)c(OC)c2)cc1OC | 13.3% (inactive) |
| CCOCCCn1c(=S)[nH]c2ncccc2c1=O | 21.6% (inactive) |
| O=c1c2c(nc3c(-c4ccc(Cl)cc4)c[nH]n13)CCCC2 | -9.92% (inactive) |
| CC(=NNC(=S)N1CCCCCC1)c1cccc2cccnc12 | -5.32% (inactive) |
| CC1=C(CC(=O)O)c2cc(F)ccc2C1=Cc1ccc(S(C)(=O)=O)cc1 | 0.041% (inactive) |
| COc1ccc(OC)c(CCNC(=O)CCn2nc(C)c3c(C)n(-c4ccccc4)nc3c2=O)c1 | 3.9% (inactive) |
| COCCn1c(C)cc(C(=O)COC(=O)C23CC4CC(CC(O)(C4)C2)C3)c1C | 3.31% (inactive) |
| CC1CCc2nc(N)c(C#N)c(-c3cccnc3)c2C1 (centres undefined) | -2.74% (inactive) |
| N#CCN(N=Nc1ccccc1)c1ccccc1 | -6.12% (inactive) |
| CC(NC(=O)CCOc1ccccc1)c1ccccc1 (centres undefined) | 1.19% (inactive) |
| C[C@@H](OC(=O)c1[nH]cnc1C(=O)N1CCc2ccccc2C1)c1ccccc1 | -0.366% (inactive) |
| COc1cccc(-c2nnc(NC(=O)c3ccc(S(=O)(=O)N(CC(C)C)CC(C)C)cc3)o2)c1 | 1.48% (inactive) |
| CCn1c2ccccc2c2cc(/C=N/n3cnnc3)ccc21 | -7.83% (inactive) |

| SMILES | activity change, negative = cytotoxicity |
| --- | --- |
| C=CC[N+](C)(C)C/C(Cl)=C(\Cl)c1ccccc1 | 7.76% (inactive) |
| O=[N+]([O-])c1ccc(Cl)c(S(=O)(=O)NCC2CCCO2)c1 (centres undefined) | 6.06% (inactive) |
| c1ccc2c(-c3ccncc3)c[nH]c2c1 | -0.974% (inactive) |
| COc1cc(/C=N/NC(=O)c2cc(C34CC5CC(CC(C5)C3)C4)[nH]n2)ccc1O | 3.92% (inactive) |
| Cc1ccccc1CC(=O)NCc1cccnc1 | -5.15% (inactive) |
| CCn1c2ccccc2c2cc(/C=N/NC(=O)c3cc(O)cc(O)c3)ccc21 | -8.8% (inactive) |
| Oc1ccccc1C=NN=Cc1c(O)ccc2ccccc12 | 3.24% (inactive) |
| c1nc(NCc2ccc3c(c2)OCO3)c2cc(-c3ccoc3)ccc2n1 | -11.3% (inactive) |
| Oc1c(N=NC(=S)Nc2ccccc2F)c2ccccc2n1Cc1ccccc1F | 12% (inactive) |
| CCS(=O)(=O)c1nnnn1-c1ccccc1S(C)(=O)=O | -0.286% (inactive) |
| O=C1c2ccccc2C(=O)c2cc(N3CCCCC3)ccc21 | -5.57% (inactive) |
| O=C(NC(c1ccc(Cl)cc1)c1cc(Cl)c2cccnc2c1O)c1cccnc1 (centres undefined) | 15.2% (inactive) |
| CC(C)c1cc(NC(=O)c2ccccc2)cc(C(C)C)c1O | 3.11% (inactive) |
| Nc1cc2ccncc2c2ccccc12 | -17.4% (inactive) |
| CC1=C(C)C(OCCCl)N(c2cc(O)c(Cl)cc2F)C1=O (centres undefined) | 11.4% (inactive) |
| Cc1ccc(N2CCCCn3c2nc2c3c(=O)n(CC(=O)O)c(=O)n2C)cc1 | 5.91% (inactive) |
| Nc1ncnc(N2CCc3ccccc32)c1[N+](=O)[O-] | 5.71% (inactive) |
| COc1ccc(-c2cc3c(=O)n(CC(=O)NCCCN4CCN(Cc5ccccc5)CC4)ncn3n2)cc1 | -1.47% (inactive) |
| Cc1ccccc1C(=O)N1CCN(c2ccc(NC(=O)c3cccs3)cc2)CC1 | 12.1% (inactive) |
| COc1nc(Nc2nc3ccccc3c(=O)[nH]2)nc2ccc(C)cc12 | 6.13% (inactive) |
| COc1ccc2cc3c(N)nn(C(=O)c4ccccc4[N+](=O)[O-])c3nc2c1 | -10.9% (inactive) |
| O=C(O)c1c2c(nc3ccccc13)/C(=C/c1ccc(O)cc1)CC2 | 11.7% (inactive) |
| Cc1nn(CCCC(=O)Nc2cccnc2Cl)c(C)c1[N+](=O)[O-] | 1.66% (inactive) |
| COCCN1Cc2cccc(C(=O)N3CCN(c4cc(C)ccc4C)CC3)c2C1=O | -7.98% (inactive) |
| CCOC(=O)[C@H]1[C@H]2COc3ccc(OC)cc3[C@@H]2N2C(=O)CN(C)C(=O)[C@@]12C | 0.991% (inactive) |
| CCn1nc(C(=O)Nc2nc(-c3ccccn3)cs2)c2ccccc2c1=O | 5.64% (inactive) |

| SMILES | activity change, negative = cytotoxicity |
| --- | --- |
| O=C(CN1C(=O)c2ccccc2S1(=O)=O)c1ccccc1 | 16.5% (inactive) |
| COc1cc(C2NC(=O)NC(C)=C2C(=O)OC2CCCC(C)C2)cc(Br)c1O (centres undefined) | 1.98% (inactive) |
| O=C(c1ccco1)N1CCN(S(=O)(=O)/C=C/c2ccccc2)CC1 | -2.25% (inactive) |
| CCCN(CCC)S(=O)(=O)c1ccc(C(=O)Nc2nnc(-c3cc(OC)cc(OC)c3)o2)cc1 | 2.24% (inactive) |
| S=C(N/N=C/c1ccc2ncccc2c1)Nc1cccnc1 | 0.537% (inactive) |
| COc1cc(/C=N/NC(=S)Nc2cccc(C(=O)O)c2)ccc1O | 13.6% (inactive) |
| COc1ccc(CNC(=O)N2[C@H]3CC[C@@H]2C=C(c2ccc(F)cc2OCc2ccccc2)C3)cc1OC | 8.66% (inactive) |
| CCOc1cccc(CNc2nnnn2C)c1 | -0.593% (inactive) |
| Cn1c(=O)[nH]c(=O)c2c1nc(CN1CCOCC1)n2CCCc1ccccc1 | 2.77% (inactive) |
| O=C(c1ccc(C#CC2(O)CCCCC2)cc1)N1CCN(C(c2ccccc2)c2ccccc2)CC1 | 3.71% (inactive) |
| CN(CC(=O)Nc1cccnc1)S(=O)(=O)c1ccc(Br)cc1 | 21.2% (inactive) |
| CC1CCN(c2ccc(-c3ccc(NC(=O)C(F)(F)F)cc3)nn2)CC1 | 7.11% (inactive) |
| Cc1ccc(-c2cc(N)n3nc(-c4ccc(C)cc4)cc3n2)cc1 | 10.3% (inactive) |
| COc1ccc(S(=O)(=O)NC(CC(=O)NCc2ccco2)C(C)C)cc1 (centres undefined) | 7.05% (inactive) |
| CC(=O)Nc1ccc(S(=O)(=O)N2CCCC2)cc1 | 10% (inactive) |
| CC(=O)Nc1nc(C)c(-c2csc(Nc3cccc([N+](=O)[O-])c3)n2)s1 | -0.558% (inactive) |
| Nc1ccn([C@@H]2O[C@H](CO)[C@@H](O)C2O)c(=O)n1 (some centres undefined) | 1.52% (inactive) |
| CCOC(=O)N1CCN(C(=O)C2CCC(=O)N(Cc3ccccc3OC)C2)CC1 (centres undefined) | 4.09% (inactive) |
| Cc1csc(NC(=O)c2ccc(N3CCCC3=O)cc2)n1 | -6.07% (inactive) |
| COc1ccc(/C=C2\SC(=O)N(CCCC(=O)Nc3ccc(C(=O)O)cc3)C2=O)cc1 | 1.35% (inactive) |
| O=C1/C(=C/c2ccncc2)SC(=S)N1Cc1ccccc1 | 3.49% (inactive) |
| COc1ccccc1NC(=O)CC(c1ccc(OC(C)C)cc1)c1ccccc1OC (centres undefined) | 3.18% (inactive) |
| Brc1ccc(-c2csc(N3CCCCCC3)n2)cc1 | 14.6% (inactive) |
| CC(C)(O)C#Cc1ccc([C@@H]2C[C@H]3CN(c4ccccc4)C(=O)[C@]34CCCN24)s1 | -8.23% (inactive) |
| CN(C1CCCCC1)S(=O)(=O)c1ccc(C(=O)N2CCN(c3nc4ccccc4s3)CC2)cc1 | 3.38% (inactive) |
| Cc1cccc(NC(=S)N=Nc2c(O)n(C)c3ccc(S(=O)(=O)N4CCOCC4)cc23)c1 | 8.1% (inactive) |

| SMILES | activity change, negative = cytotoxicity |
| --- | --- |
| CC(CCc1ccco1)N(C)S(=O)(=O)c1csc(C(N)=O)c1 (centres undefined) | 3.06% (inactive) |
| CCC(=O)NC(c1ccc(C)cc1)c1cc(Cl)c2cccnc2c1O (centres undefined) | 4.72% (inactive) |
| O=C(Nc1ccncc1)OCc1ccccc1 | -5.71% (inactive) |
| CS(=O)(=O)N(CC(=O)Nc1ccc(F)cc1F)C1CCCCC1 | 7.69% (inactive) |
| COc1ccc(-c2cc3nc4n(c(=O)c3s2)CCC4)cc1 | -0.959% (inactive) |
| O=C(N/N=C(/CC(=O)c1cccs1)C(F)(F)F)c1ccc(O)cc1 | 13.8% (inactive) |
| CC(C)(C)c1ccc(C(=O)N2CCC(=O)N(C(CO)Cc3ccccc3)CC2)cc1 (centres undefined) | 1.74% (inactive) |
| COc1ccc(-n2c(C)c(C(C)=O)c3cc(OC(C)=O)ccc32)cc1 | -3.31% (inactive) |
| O=c1nc(N/N=C/C=C/c2ccccc2)cn[nH]1 | 13.1% (inactive) |
| COc1ccc2cc3c(N)nn(C(=O)c4cccc([N+](=O)[O-])c4)c3nc2c1 | 8.36% (inactive) |
| CCCc1cc(=O)[nH]c(SCC(=O)NC2CCCCC2)n1 | 0.135% (inactive) |
| O=Cc1cc(OCc2ccccc2)ccc1[B-](F)(F)F | 17.3% (inactive) |
| C[C@@H]1CN([C@@H](C)CO)S(=O)(=O)c2ccc(/C=C/c3ccccc3)cc2O[C@@H]1CN(C)Cc1ccc(C(=O)O)cc1 | -12.6% (inactive) |
| c1csc(CNc2ncnc3ccc(-c4ccoc4)cc23)c1 | -9.02% (inactive) |
| CC(=O)OCC(=O)[C@@]1(O)CC[C@H]2[C@@H]3CCC4=CC(=O)CC[C@]4(C)[C@H]3[C@@H](O)C[C@@]21C | 1.32% (inactive) |
| O=C(NCCc1ccccc1)c1ccccc1Cl | 5.61% (inactive) |
| COc1ccccc1-c1nnc(Sc2nc([N+](=O)[O-])nn2C)o1 | -10.5% (inactive) |
| Cc1ccc(NC(=O)/C=N/OCC(=O)NCc2ccccc2Cl)cc1 | 4.14% (inactive) |
| CSc1ccccc1C(=O)N1CCC2(CC1)CC(=O)c1ccccc1O2 | -2.08% (inactive) |
| CSc1nc(N)nc(SCC(=O)C23CC4CC(CC(C4)C2)C3)c1C#N | -8.4% (inactive) |
| COc1cc2c(=O)n(CC3CCCO3)c(=O)n(CC(=O)Nc3cccc(Cl)c3)c2cc1OC (centres undefined) | 4.18% (inactive) |
| O=[N+]([O-])c1ccc(/C=N/Nc2cc(Cl)nc(-c3ccccc3)n2)cc1 | 3.89% (inactive) |
| Cc1nn(C(C)(C)C)c(C)c1/C=N/OC(=O)Nc1ccc(Cl)c(Cl)c1 | 7.48% (inactive) |
| COc1ccc(-c2csc3ncnc(NCCN4CCOCC4)c23)cc1 | 7.69% (inactive) |
| COc1ccc2cc(-c3cc(C(=O)OCC(=O)NC4CCS(=O)(=O)C4)c4ccccc4n3)ccc2c1 (centres undefined) | -0.211% (inactive) |
| CCOc1ccc(-c2cc(C(=O)N/N=C/c3ccc(O)cc3)c3ccccc3n2)cc1 | -1.88% (inactive) |
